{
  "source": "PubChem BioAssay (NCI)",
  "assay": "NCI Yeast Anticancer Drug Screen. Data for the wt1 strain (AID 149);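 also: 0% = growth of vehicle-treated wt1 cultures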",
  "conditions": "S. cerevisiae wt1 strain (SPY 50644) growth inhibition, hits give high values",
  "description": "Growth inhibition of yeast strains with defined genetic alterations is measured as a screen for potential anti-cancer activity. Selected strains with alterations in DNA damage repair or cell cycle control were exposed to compounds and growth inhibition was measured relative to vehicle treated controls. The strain used in this assay is wt1",
  "note": "Compounds without any hit were thinned out: in the full panel of roughly 79,000, 15% have a hit. Unmarked numbers belong to inactive results. Activity calls are given as the source filed them. Rule as the data show it: active = growth inhibition above about 70%; inactive = the rest.",
  "data": [
    {"smiles": "COC(=O)C(=O)CC(=O)c1cccc(OC)c1", "values": [
      {"measurement": "growth inhibition", "setting": "at 1.2 µM", "value": 1, "unit": "%"},
      {"measurement": "growth inhibition", "setting": "at 3.7 µM", "value": 9, "unit": "%"},
      {"measurement": "growth inhibition", "setting": "at 11.0 µM", "value": 24, "unit": "%"},
      {"measurement": "growth inhibition", "setting": "at 33.0 µM", "value": 28, "unit": "%"},
      {"measurement": "growth inhibition", "setting": "at 100.0 µM", "value": 39, "unit": "%"}
    ]},
    {"smiles": "O=C(Cc1ccccc1)NN1C(=O)C(Cl)C1c1cc(Br)cc(Br)c1O", "note": "(stereo not given)", "values": [
      {"measurement": "growth inhibition", "setting": "at 1.2 µM", "value": -9, "unit": "%"},
      {"measurement": "growth inhibition", "setting": "at 3.7 µM", "value": -5, "unit": "%"},
      {"measurement": "growth inhibition", "setting": "at 11.0 µM", "value": "73% (active)"},
      {"measurement": "growth inhibition", "setting": "at 33.0 µM", "value": "94% (active)"},
      {"measurement": "growth inhibition", "setting": "at 100.0 µM", "value": "89% (active)"}
    ]},
    {"smiles": "Cc1cc(C)c(S(=O)(=O)c2ccc(Cl)cc2)c(C)c1", "values": [
      {"measurement": "growth inhibition", "setting": "at 1.2 µM", "value": -5, "unit": "%"},
      {"measurement": "growth inhibition", "setting": "at 3.7 µM", "value": -10, "unit": "%"},
      {"measurement": "growth inhibition", "setting": "at 11.0 µM", "value": -16, "unit": "%"},
      {"measurement": "growth inhibition", "setting": "at 33.0 µM", "value": -14, "unit": "%"},
      {"measurement": "growth inhibition", "setting": "at 100.0 µM", "value": -4, "unit": "%"}
    ]},
    {"smiles": "CC(C)C(c1ccccc1)c1ccccc1", "values": [
      {"measurement": "growth inhibition", "setting": "at 1.2 µM", "value": -1, "unit": "%"},
      {"measurement": "growth inhibition", "setting": "at 3.7 µM", "value": -1, "unit": "%"},
      {"measurement": "growth inhibition", "setting": "at 11.0 µM", "value": 0, "unit": "%"},
      {"measurement": "growth inhibition", "setting": "at 33.0 µM", "value": -2, "unit": "%"},
      {"measurement": "growth inhibition", "setting": "at 100.0 µM", "value": 49, "unit": "%"}
    ]},
    {"smiles": "N#CC1OB(O)c2ccccc21", "note": "(stereo not given)", "values": [
      {"measurement": "growth inhibition", "setting": "at 1.2 µM", "value": -5, "unit": "%"},
      {"measurement": "growth inhibition", "setting": "at 3.7 µM", "value": -4, "unit": "%"},
      {"measurement": "growth inhibition", "setting": "at 11.0 µM", "value": -5, "unit": "%"},
      {"measurement": "growth inhibition", "setting": "at 33.0 µM", "value": -4, "unit": "%"},
      {"measurement": "growth inhibition", "setting": "at 100.0 µM", "value": 0, "unit": "%"}
    ]},
    {"smiles": "O=C(NOC(=O)c1ccc([N+](=O)[O-])cc1)c1ccc(Cl)cc1", "values": [
      {"measurement": "growth inhibition", "setting": "at 1.2 µM", "value": -30, "unit": "%"},
      {"measurement": "growth inhibition", "setting": "at 3.7 µM", "value": -31, "unit": "%"},
      {"measurement": "growth inhibition", "setting": "at 11.0 µM", "value": -9, "unit": "%"},
      {"measurement": "growth inhibition", "setting": "at 33.0 µM", "value": "84% (active)"},
      {"measurement": "growth inhibition", "setting": "at 100.0 µM", "value": "96% (active)"}
    ]},
    {"smiles": "CSc1nc(-c2ccccc2)nc(=[N+]2CCOCC2)s1", "values": [
      {"measurement": "growth inhibition", "setting": "at 1.2 µM", "value": 5, "unit": "%"},
      {"measurement": "growth inhibition", "setting": "at 3.7 µM", "value": 11, "unit": "%"},
      {"measurement": "growth inhibition", "setting": "at 11.0 µM", "value": 23, "unit": "%"},
      {"measurement": "growth inhibition", "setting": "at 33.0 µM", "value": 56, "unit": "%"},
      {"measurement": "growth inhibition", "setting": "at 100.0 µM", "value": "93% (active)"}
    ]},
    {"smiles": "CCOP(=O)(OCC)/C(C#N)=C/c1ccc(-c2ccc(F)cc2F)o1", "values": [
      {"measurement": "growth inhibition", "setting": "at 1.2 µM", "value": -2, "unit": "%"},
      {"measurement": "growth inhibition", "setting": "at 3.7 µM", "value": -2, "unit": "%"},
      {"measurement": "growth inhibition", "setting": "at 11.0 µM", "value": -2, "unit": "%"},
      {"measurement": "growth inhibition", "setting": "at 33.0 µM", "value": -4, "unit": "%"},
      {"measurement": "growth inhibition", "setting": "at 100.0 µM", "value": -1, "unit": "%"}
    ]}
  ]
}
